Potency, activity change, positive = activation and outcome data for 9 molecules are collected here from PubChem BioAssay (Tox21).

The nature of assay [1]: qHTS assay to identify small molecule agonists of the constitutive androstane receptor (CAR) signaling pathway - cell viability counter screen (AID 1224836). Note: nearly all actives have a fitted effect of over 45% in size. Put shortly:
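23 h treatment, 37 C, 5% CO2. Cell line: HepG2 stably expressing hCAR with a CYP2B6-2.2kb construct. Co-treatment: PK11195, 0.75 uM final. Read-out: CellTiter-Fluor fluorescence intensity.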
(Quantitative high-throughput screening tests each substance at several concentrations.)

A short description of assay [2]: qHTS assay to identify small molecule antagonists of the constitutive androstane receptor (CAR) signaling pathway - cell viability counter screen (AID 1224837). Note: nearly all actives have a fitted effect of over 45% in size. The gist of the method:
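Multiplexed cytotoxicity read-out for the CAR antagonist screen: double-stable HepG2-CYP2B6-hCAR cells co-treated with 50 nM CITCO (final) and compound over 15 concentrations, incubated 23 hr, then assessed by CellTiter-Fluor fluorescence.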

Assay [3] in a line: qHTS assay to identify small molecule antagonists of the estrogen related receptor signaling pathway with the pleiotropic PPARgamma coactivator (PGC) from Tox21 10K library - cell viability counter screen (AID 1224840; active = well fitted cell-killing curve with a large enough effect in the repeat runs, not every such curve was filed as active; note: nearly all actives have a fitted effect of over 40% in size; note: potency is the fitted concentration of half-maximal effect). Put shortly: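 Step one, plate 2,000 PGC/ERR cells per well; step two, incubate 6 h at 37 C/5% CO2; step three, pin-transfer compounds; step four, incubate 17.5 h; step five, add CellTiter-Fluor and read fluorescence after 30 min.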

The nature of assay [4]: qHTS assay to identify small molecule antagonists of the estrogen related receptor signaling pathway with the pleiotropic PPARgamma coactivator (PGC) from Tox21 10K library (AID 1224841; call rule not given here; note: actives are mostly falling curves and most rising ones were filed inactive; nearly all actives have a fitted effect of over 50% in size; note: potency is the fitted concentration of half-maximal effect). Put shortly: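 Antagonism in this quantitative HTS is taken from loss of luciferase signal in PGC/ERR cells. Cells (2,000/well) are treated with compounds in DMSO after a 6 h settling period and read by One-Glo luminescence after 18 h.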

Assay [5] in a line: qHTS assay to identify small molecule agonists of the estrogen related receptor signaling pathway with the pleiotropic PPARgamma coactivator (PGC) from Tox21 10K library (AID 1224842). Note: nearly all actives have a fitted effect of over 15% in size. The gist of the method: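 Luminescence from One-Glo (30 min, room temperature) measured after PGC/ERR cells had 18 h at 37 C with pinned compound (23 nL in DMSO). Cells had been seeded at 2,000 per well and pre-incubated 6 h.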

A short description of assay [6]: qHTS assay to identify small molecule agonists of the hypoxia (HIF-1) signaling pathway - cell viability counter screen (AID 1224844; calls by dose curve; note: nearly all actives have a fitted effect of over 50% in size). Put shortly: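 Tox21 10K compounds were added to HRE-bla ME-180 cells (0.5% dialyzed FBS) and incubated 17 hrs at 37C; ATP-based CellTiter-Glo luminescence then reported cell viability in the same wells.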
Assay [7] can be described thus: qHTS assay to identify small molecule agonists of H2AX (AID 1224845; active = well fitted activation curve with a large enough effect in the signal ratio in the repeat runs, not every such curve was filed as active; the % refers to the signal ratio; note: potency is the fitted concentration of half-maximal effect). Put shortly:
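Phospho-H2AX Ser139 measured by HTRF (ex 320 nm; em 665 and 620 nm) after 24 hr antibody incubation. Compounds, 15 concentrations, 0.76% DMSO, were applied to CHO-K1 cells for 3hr at 37C before lysis.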

The nature of assay [8]: qHTS assay to identify small molecule agonists of H2AX - cell viability counter screen (AID 1224847; calls by dose curve; note: nearly all actives have a fitted effect of over 30% in size; note: potency is the fitted concentration of half-maximal effect). The gist of the method: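 Compounds tested at 15 concentrations were incubated 3 hr at 37C with wild-type CHO-K1 cells; cellular ATP-based luminescence (CellTiter-Glo) indicated viability.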
Assay [9] is described as follows: qHTS assay to identify small molecule antagonists of the estrogen related receptor (ERR) signaling pathway from Tox21 library (AID 1224848). Note: nearly all actives have a fitted effect of over 50% in size. Note: potency is the fitted concentration of half-maximal effect. The gist of the method:
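Reading was by luminescence 30 min after ONE-Glo addition. Before that, ERR cells at 2,000 per well had rested 6 h at 37 C/5% CO2 and then received pin-tooled compounds in DMSO for 18 h at 37 C.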

Assay [10] is described as follows: qHTS assay to identify small molecule agonists of the estrogen related receptor (ERR) signaling pathway from Tox21 library (AID 1224849; calls by dose curve; note: nearly all actives have a fitted effect of over 15% in size). The conditions noted are these: ERR reporter cell line, ONE-Glo luciferase, 18 h. Put shortly:
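Agonist signal is luciferase luminescence from an ERR reporter cell line treated 18 h at 37 C with DMSO-dissolved compounds, read 30 min after ONE-Glo addition at room temperature.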

The nature of assay [11]: qHTS RealTime-Glo MT Cell Viability Assay in HepG2 cells - 24 hour (AID 1224867). Note: nearly all actives have a fitted effect of over 50% in size. Note: potency is the fitted concentration of half-maximal effect. The gist of the method:
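HepG2 suspension premixed with RealTime-Glo reagents is plated at 600 cells per well and left 5 h at 37 C/5% CO2. Compounds in DMSO then go in, and bioluminescence reflecting viable cell number is recorded over 40 h.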

Assay [12] in a line: qHTS RealTime-Glo MT Cell Viability Assay in HEK293 cells - 32 hour (AID 1224868). Note: nearly all actives have a fitted effect of over 50% in size. Note: potency is the fitted concentration of half-maximal effect. The gist of the method: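 Reads taken at 0, 8, 16, 24, 32 and 40 h from the same wells. HEK293 cells (600/well) carried RealTime-Glo reagents from seeding, with compound added after a 5 h settle at 37 C.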
The nature of assay [13]: A CellTox Green Cytotoxicity Assay to monitor cytotoxicity in HEK293 cells - 0 hour (AID 1224869). Note: nearly all actives have a fitted effect of over 50% in size. The gist of the method: (§1)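 Cytotoxicity was tracked continuously in HEK293 cells by a DNA-binding dye excluded from viable cells. Compounds were transferred in DMSO 5 h after seeding; fluorescence was recorded at intervals up to 40 h.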
Assay [14] can be described thus: qHTS RealTime-Glo MT Cell Viability Assay in HepG2 cells - 40 hour (AID 1224870). Note: nearly all actives have a fitted effect of over 50% in size. Note: potency is the fitted concentration of half-maximal effect. The gist of the method:
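Real-time viability: cells seeded at 600 per well together with NanoLuc and cell-permeant prosubstrate, compounds added after 5 h incubation. Luminescence tracked at 0, 8, 16, 24, 32 and 40 h of exposure.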

Assay [15] has as its target Nuclear receptor subfamily 1 group I member 3 (Homo sapiens) (UniProt Q14994). The assay can be described thus: qHTS assay to identify small molecule antagonists of the constitutive androstane receptor (CAR) signaling pathway (AID 1224838). Note: nearly all actives have a fitted effect of over 40% in size. Put shortly:
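Compounds were titrated across 15 concentrations onto HepG2 cells double-stably expressing hCAR and a CYP2B6-2.2kb reporter, together with 50 nM CITCO (final). After 24 h at 37 C, luciferase activity was measured by luminescence.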

The target is the same in assay [16]. Description: qHTS assay to identify small molecule agonists of the constitutive androstane receptor (CAR) signaling pathway (AID 1224839).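 Note: HepG2 cells stably carrying human CAR and a CYP2B6 luciferase reporter; nearly all actives have a fitted effect of over 15% in size.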 The gist of the method:
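Compounds tested at 15 concentrations on HepG2 cells stably harbouring hCAR and CYP2B6-2.2kb reporter constructs, co-treated with PK11195 (0.75 uM final), 24 h at 37 C; luminescent reporter signal quantified.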

Assay [17] deals with Thyrotropin receptor (Homo sapiens) (UniProt P16473). Description: qHTS assay to identify small molecule agonists of the thyroid stimulating hormone receptor (TSHR) signaling pathway (AID 1224843; calls by dose curve; note: nearly all actives have a fitted effect of over 45% in size; note: potency is the fitted concentration of half-maximal effect). The gist of the method: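 HEK293 cells stably bearing the thyrotropin receptor were plated at 800 cells/well and challenged with compound (30 min, RT). Accumulated cAMP was quantified via cAMP-d2 competing for cryptate-tagged antibody.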
Thyrotropin receptor (Homo sapiens), sequence (P16473 whole entry, looked up): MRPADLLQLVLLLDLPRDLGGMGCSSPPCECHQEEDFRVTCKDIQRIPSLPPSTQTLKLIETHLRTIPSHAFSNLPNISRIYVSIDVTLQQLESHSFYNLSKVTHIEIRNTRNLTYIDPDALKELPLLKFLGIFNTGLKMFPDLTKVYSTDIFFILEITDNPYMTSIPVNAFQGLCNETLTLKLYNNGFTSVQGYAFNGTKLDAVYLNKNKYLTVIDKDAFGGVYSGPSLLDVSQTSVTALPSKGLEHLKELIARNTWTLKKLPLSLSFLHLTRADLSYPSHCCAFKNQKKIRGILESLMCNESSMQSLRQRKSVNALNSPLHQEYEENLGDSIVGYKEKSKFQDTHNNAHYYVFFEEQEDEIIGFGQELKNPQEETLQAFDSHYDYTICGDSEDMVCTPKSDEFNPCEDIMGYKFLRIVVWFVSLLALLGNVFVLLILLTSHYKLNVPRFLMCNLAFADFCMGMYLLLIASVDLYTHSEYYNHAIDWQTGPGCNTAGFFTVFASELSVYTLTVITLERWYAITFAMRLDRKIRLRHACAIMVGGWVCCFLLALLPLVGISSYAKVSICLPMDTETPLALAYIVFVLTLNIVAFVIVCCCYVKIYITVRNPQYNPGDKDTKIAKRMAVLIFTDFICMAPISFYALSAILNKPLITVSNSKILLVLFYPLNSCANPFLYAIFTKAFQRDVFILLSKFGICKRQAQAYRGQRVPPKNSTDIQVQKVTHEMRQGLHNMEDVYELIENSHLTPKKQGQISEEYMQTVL

A short description of assay [18]: qHTS assay to identify small molecule agonists of the hypoxia (HIF-1) signaling pathway (AID 1224846; active = well fitted activation curve with a large enough effect in the signal ratio in the repeat runs, not every such curve was filed as active; the % refers to the signal ratio). The gist of the method:
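Steps: seed ME-180 HRE-bla cells (2,000/well, 0.5% dialyzed FBS); incubate 5 hrs at 37C; pin-transfer compounds or DMSO; incubate 17 hrs; add LiveBLAzer B/G substrate CCF4-AM; measure reporter activation by FRET.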

Assay [19] can be described thus: A CellTox Green Cytotoxicity Assay to monitor cytotoxicity in HEK293 cells - 40 hour (AID 1224871). Note: nearly all actives have a fitted effect of over 45% in size. Note: potency is the fitted concentration of half-maximal effect. The gist of the method: as §1

Several values for one entry are separate records, joined by “and”; a condition that tells them apart may be missing. Identical values can stand only once. Results filed as inconclusive are left out. Some structures have more than one record in an assay (separate samples or runs), and their calls can disagree. Activity calls are given as the source filed them. Unless noted, calls come from the whole dose curve; as a rule, active = well fitted curve in the direction sought with a large enough effect in the repeat runs; inconclusive = weak or mixed curves; inactive = no such curve, though single readings can be large; an effect the other way counts as inactive or inconclusive.
% is set by controls: 0 for no effect and ±100 for the full control effect.

Nuclear receptor subfamily 1 group I member 3 (Homo sapiens), sequence (Q14994 whole entry, looked up): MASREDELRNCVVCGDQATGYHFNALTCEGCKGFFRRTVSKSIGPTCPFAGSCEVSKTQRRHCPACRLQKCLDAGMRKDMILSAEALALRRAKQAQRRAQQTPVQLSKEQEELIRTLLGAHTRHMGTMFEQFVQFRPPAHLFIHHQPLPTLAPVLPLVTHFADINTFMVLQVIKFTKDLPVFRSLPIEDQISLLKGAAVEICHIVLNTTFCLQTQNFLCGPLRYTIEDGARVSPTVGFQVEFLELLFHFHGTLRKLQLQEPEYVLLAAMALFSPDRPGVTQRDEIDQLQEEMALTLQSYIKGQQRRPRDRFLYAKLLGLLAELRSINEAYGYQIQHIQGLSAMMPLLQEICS

As to `CCCCNC(=O)NS(=O)(=O)c1ccc(C)cc1`, the Potency result in [1], in [2], in [3], in [4], in assay [5] and in assay [6] was “inactive” in each case. Also, the Potency entry in assay [7], in assay [8], in assay [9], in assay [11], in assay [12] and in assay [13] was “inactive” each time. Also, the Potency result in assay [14] was “inactive”. Besides, the activity change, positive = activation is 4.14% (inactive) in assay [10] (at 42.5 µM (top of the series)); -14.4% (inactive) and 0.897% (inactive) in assay [10] (at 92.4 µM (top of the series)).

On to `C=C1CC[C@H](O)C/C1=C\C=C1/CCC[C@]2(C)[C@@H]([C@H](C)CCCC(C)C)CC[C@@H]12`, for which the Potency result in [1], in assay [15], in assay [16], in assay [11], in assay [13] and in [14] was “inactive” each time. The Potency in assay [17] is 19.2 µM (active).

Regarding `CC1(C)O[C@@H]2C[C@H]3[C@@H]4CCC5=CC(=O)C=C[C@]5(C)[C@@]4(F)[C@@H](O)C[C@]3(C)[C@]2(C(=O)CO)O1`, the Potency entry in [1], in [2], in [3], in assay [4], in assay [5] and in assay [7] was “inactive” each time. For the same molecule, the Potency result in [8], in assay [9], in assay [11], in assay [12], in assay [13] and in [14] was “inactive” each time. Further, the molecule was classed as inactive in assay [18]. Further, the activity change, positive = activation in [10] (at 42.5 µM (top of the series)) was -6.5% (inactive); in [10] (at 92.4 µM (top of the series)), -23.9% (inactive) and -13.8% (inactive). Further, in assay [19], the Potency entry was “inactive and 9.52 µM (active)”.

As to `C1CCC(C(CC2CCCCN2)C2CCCCC2)CC1` (configuration not stated), the Potency entry in [16], in assay [5] and in assay [13] was “inactive” each time. The Potency in assay [3] is 29.8 µM (active); in assay [7], 6.95 µM (active); in [8], 55.2 µM (active); in assay [9], 29.8 µM (active); in [11] it was 5.35 µM (active); in [12] it was 10.7 µM (active). Further, in [14], the Potency is 5.35 µM (active). Moreover, the activity change, positive = activation in assay [10] (at 42.5 µM (top of the series)) was -54.8% (inactive).

Turning to `Cc1ccc(S(=O)(=O)O)cc1`, the Potency entry in assay [1], in [2], in assay [3], in assay [6], in assay [7] and in assay [11] was “inactive” in each case. In addition, the Potency result in assay [13], in assay [14] and in assay [19] was “inactive” in each case. Moreover, the molecule was classed as inactive in assay [18].

For the molecule `NS(=O)(=O)O`, the Potency entry in [1], in assay [2], in assay [15], in assay [3], in assay [6] and in assay [7] was “inactive” throughout. Further, the Potency entry in assay [8], in assay [11], in [12], in [13], in [14] and in assay [19] was “inactive” each time. In addition, in [18], the molecule was classed as inactive.

As to `CC(O)(P(=O)(O)O)P(=O)(O)O`, the Potency entry in assay [1], in assay [2], in assay [3], in assay [17], in [6] and in assay [7] was “inactive” throughout. Also, the Potency result in [11], in assay [13] and in assay [14] was “inactive” throughout.

With `COc1ccc(CN(CCN(C)C)c2ccccn2)cc1`, the Potency result in assay [1], in [2], in [3], in assay [7], in [13] and in assay [19] was “inactive” in each case.

Regarding `CS(=O)(=O)OCCCCOS(C)(=O)=O`, the Potency entry in [1], in [2], in assay [3], in assay [5], in assay [17] and in [7] was “inactive” in each case. In addition, the Potency entry in assay [9], in assay [11], in [13], in assay [14] and in assay [19] was “inactive” in each case. Moreover, in [4], the Potency was 30.7 µM (active) and inactive. Also, the molecule was called inactive in assay [18]. Further, the activity change, positive = activation was -0.0445% (inactive) in assay [10] (at 42.5 µM (top of the series)); -6.97% (inactive) and 6.13% (inactive) in [10] (at 92.4 µM (top of the series)).
